In the supplement of paper PMC6555819:

Legend:
Experiment in all cases: PBM binding z-score (relative to random genomic background probes); higher = stronger binding; sequences stand for … in GC…GCGATTGACAGCGTAGAATGAAGG
[1] = tested on: RARb homodimer (NR concentration 270 nM)
How it was run: (§1)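 Ligand-free nuclear receptor dimers were applied to custom Agilent 4×180K protein-binding microarrays whose double-stranded probes carried direct-repeat seeds, single-nucleotide variants, half-site ablations and random human genomic background sequences in 34-nt variable regions. Incubation lasted 1 h. Binding z-scores were computed against the random background probes from regression-normalized fluorescence.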

[2] = tested on: RARg:RXRa (NR concentration 270 nM, RXRa partner concentration 90 nM)
How it was run: as §1

[3] = tested on: RARg homodimer (NR concentration 270 nM)
How it was run: as §1

[4] = tested on: RXRa DBDmut IVT, anti-RXR (DBD mutation: RXRa K156A/R161A, NR concentration 90 nM)
How it was run: as §1

[5] = tested on: RXRa homodimer (NR concentration 180 nM)
How it was run: as §1

[6] = tested on: THRa:RXRa (NR concentration 90 nM, RXRa partner concentration 90 nM)
How it was run: as §1

[7] = tested on: THRa homodimer (NR concentration 90 nM)
How it was run: as §1

[8] = tested on: VDR homodimer (NR concentration 270 nM)
How it was run: as §1

Sequence | PBM binding z-score [1] | PBM binding z-score [2] | PBM binding z-score [3] | PBM binding z-score [4] | PBM binding z-score [5] | PBM binding z-score [6] | PBM binding z-score [7] | PBM binding z-score [8]
TTACCAAGGTGAAGGTCGTTCATCCCTCTGTAGA | 2.21 | 1.63 | 1.5 | 0.548 | 1.75 | 2.62 | 1.08 | 1.1
ACTATCAGTTGACTTAGGGCAACCGATACGACGC | 0.986 | 0.641 | 1.1 | 0.226 | 0.399 | 1.46 | 0.315 | 0.169
TATGCTAGGTCAGTTGGTCAGCTAACGAGCTGCC | 2.5 | 2.62 | 3.34 | -0.0461 | 1.06 | 1.3 | 0.034 | -0.256
ATACCAAGGTGATCGTGAGGTTGTTGATACTAAC | 0.567 | 0.576 | 0.356 | 0.169 | 0.593 | 1.89 | 0.949 | 0.36
TCAGACAGGTGAAGGTAAGTCAGGTACGCAGTCG | 1.09 | 0.505 | 0.581 | 1.17 | 0.716 | 0.959 | 0.538 | 0.0228
AGAATGAGGTTCTACGTAGATCAGGGAAGAAAGT | -0.327 | -0.12 | 0.0722 | 0.025 | -0.0793 | -0.0436 | -0.709 | -0.322
TCGAGTAGGTTACCAATGGGGCATCCAGCTTTCT | 0.918 | 1.39 | 0.452 | -0.00896 | 0.647 | -0.146 | -0.638 | -0.823
AGTCAAAGTTCCTCTAGGTAACGTAAGATATGCT | -0.0173 | 0.433 | 0.491 | 0.711 | 0.183 | 1.23 | -0.0927 | 0.297
TCATATAGGTTAACAGGTGAAAGTCCGTAAGTTA | 1.85 | 2.13 | 1.57 | 1.53 | 2.09 | 1.39 | 0.525 | 0.443
TGAATGAGGTTAAAGATCAGGGACCGTGGCGTCG | 0.662 | 2.38 | 0.948 | 0.631 | 3.61 | 2.39 | 0.453 | 0.608
CCTCGGAGGACAGAATGTCAGAGCTGTCCGCTTT | -0.0927 | -0.321 | 0.175 | -0.282 | -0.66 | -0.251 | -0.615 | -0.654
ATCTCAAGGTAAAGATAGTTCAGTGAATGCAAAT | 0.976 | 1.03 | 1.11 | 0.292 | 0.564 | 1.53 | 0.311 | 0.351
TCTCGGAAGACACGAAGGTCAGAGCTTTCCAGAG | 3.02 | 1.39 | 1.67 | 0.484 | 1.61 | 1.09 | -0.118 | 0.195
AGTCAAAGTTCAGGGCGAGGTAACGTAAAGCACG | 3.56 | 5.13 | 4.99 | 2.95 | 3.15 | 3.64 | 1.28 | 2.15
GCTGCTAGGTCAGGTTGGTCAGTTAACGGGTACG | 2.75 | 2.59 | 3.38 | 0.795 | 1.02 | 2.03 | 1.2 | 0.71
ATATGTAGGTTAAGAGTCATTCAGGTTGGTTCGC | 1.26 | 1.23 | 1.13 | 0.882 | 1.53 | 1.24 | 0.283 | 1.24
CAGCCTCGGTCAGGGCCAGTATAGGAGGAACGTT | 1.31 | 0.85 | 1.86 | -0.961 | -0.355 | -0.5 | -0.413 | -0.875
GGAACAAGGGCAAAGTTGATAGCATCTGTCGACG | 1.5 | 1.92 | 1.83 | 1.5 | 1.27 | 0.979 | -0.125 | 0.766
TCTATTAGCTGATTAGGGCAACCGAAACAGCGGA | -0.0375 | 0.212 | 0.313 | 0.509 | 0.233 | 0.211 | -0.143 | -0.58

Sequence | PBM binding z-score [1] | PBM binding z-score [2] | PBM binding z-score [3] | PBM binding z-score [4] | PBM binding z-score [5] | PBM binding z-score [6] | PBM binding z-score [7] | PBM binding z-score [8]
TAGACTAGGTCATGCGGGCCAGTATAGTGTCGGC | 2.66 | 3.38 | 4.13 | 0.0121 | 2.73 | 2.84 | 0.705 | 0.756
CGTCTAAGTTCAACTAAGGTAACGTAAAGCACGC | 3.13 | 4.18 | 4.79 | 4.84 | 3.54 | 4.95 | 2.6 | 4.24
TGTCAAAGTTCAAAGGTAACTTAAGTATCCACAC | 3.71 | 6.26 | 6.11 | 4.5 | 7.54 | 3.6 | -0.309 | 4.03
TCATATAGGTAAAAGGTGAAAGACGGTGTGGTAA | 1.74 | 2.01 | 0.857 | 1.7 | 3.05 | 1.55 | 0.208 | 0.152
CCAGACAGGTGAGAAGGTAACTCTGCCTCGATTA | 0.53 | 0.418 | 0.366 | 0.11 | 0.281 | 0.348 | 0.0664 | -0.0879
ATCTCTAGGTAATAAGTTCAGTGAAAGAGAGGAC | 2.13 | 1.53 | 1.59 | 1.23 | 0.755 | 1.64 | 1.31 | 2.41
CGTCCAAGGTCATAGGAGGTCAGTCAAGACAGAT | 5.57 | 6.78 | 7.57 | 3.37 | 6.76 | 5.43 | 3.34 | 4.33
CCTACTGGGCCAAAAGGGTCATTGATGCCGATAA | 3.22 | 3.29 | 2.71 | 0.103 | 3.26 | 2.17 | -0.01 | 2.72
CAGCCTAGGTCAGGGCTAGTATAGGAGGAACGTT | 2.38 | 2.93 | 3.76 | -0.422 | 1.49 | 1.82 | 0.321 | -0.179
CGAACTTGGTCATTGACAGGACAGTGAATAGTAA | 0.601 | 1.04 | 0.884 | 0.43 | 0.621 | 0.513 | -0.107 | 0.11
ACTCGGAGGACACAGGTCAGAGCTACGCCAGTGA | 2.78 | 2.68 | 3.12 | 0.823 | 2.09 | 2.57 | 0.77 | 0.0264
GCTGCTAGGTCAGGTTGCTCAGCTAACGGGTACG | 2.14 | 2.32 | 2.99 | 0.623 | 0.855 | 1.49 | 0.194 | 0.297
GCTATTAGTTGAAAGGGCAACAGAATGATTCTCG | 1.87 | 1.36 | 1.47 | 0.874 | 1.24 | 0.672 | -0.526 | 0.397
CGTCCAAGGTCAGAGTGGTCAGTGAATGCCGAGT | 3.83 | 4.78 | 5.48 | 2.94 | 3.42 | 3.59 | 1.9 | 2.23
ACTATTAGTTGAGACGAGGGCAATCGATAGGTTG | 0.955 | 0.898 | 0.973 | 0.801 | 0.517 | 2.22 | -0.15 | 1.06
ATCGAAAGGTCGAAGGTGAGTATTCCCACCCGAA | 2.4 | 4.36 | 3.76 | 1.17 | 5.41 | 2.13 | 0.00651 | 0.282
AGTCAAAGTTCACTAGGTAACGTCAGATTCAGCT | 3.86 | 5.2 | 5.98 | 4.32 | 4.31 | 1.96 | 0.43 | 3.7
GCTATTCGTTGAAAGGGCAACCGAATGATTCTCG | 1.85 | 1.23 | 1.21 | 0.319 | 0.916 | 0.348 | -0.335 | -0.329
AATACAGGGTTATCGTAGGCCAGAGTACGCACAG | 1.09 | 1.52 | 1.11 | 0.484 | 2.28 | 3.61 | 0.15 | 1.12

Sequence | PBM binding z-score [1] | PBM binding z-score [2] | PBM binding z-score [3] | PBM binding z-score [4] | PBM binding z-score [5] | PBM binding z-score [6] | PBM binding z-score [7] | PBM binding z-score [8]
CCGAATGGGGCATAAGGTTACCATAAGCCAGCCC | 1.7 | 1.67 | 1.03 | -0.221 | 1.49 | 2.1 | 1.45 | -0.245
CGTCCAAGGTCCAGGTCAGTGAAAGAGACTCGAA | 2.38 | 1.4 | 1.92 | 0.467 | 0.732 | 2.22 | 1.67 | 0.482
TCTGCTAGGGCAGTTGGTCAGCTAACGAGCTGCC | 0.33 | -0.0411 | 0.49 | -0.0574 | -0.74 | -0.754 | -0.968 | -1.08
GCTTGTAGAACAAGGTTAAGAAAGACTAAGCTAA | -0.00172 | 0.534 | 0.188 | -0.0592 | 0.633 | 0.947 | -0.592 | -0.315
TAGCCCAGGTCATTGGGCCAGTATAGTACGCATC | 2.76 | 3.9 | 4.11 | 2.29 | 3.37 | 3.36 | 1.65 | 2.16
CCTTACGGGTCAATGACAGGTTATAGCATTTGGA | 3.12 | 5.64 | 4.22 | 1.9 | 4.58 | 2.59 | -0.0254 | 1.18
ATTATTAGTTGAGACGAGGGCAACCGATAGGTTG | 1.64 | 1.02 | 1.18 | 0.511 | 0.708 | 2.79 | 0.878 | 1.63
CGTCAAAGTTCAACTAAGGTAACATAAAGCACGC | 4.23 | 5.98 | 6.47 | 4.9 | 5.01 | 5.25 | 1.77 | 3.89
AGAACGCGGGCACGCTGAGTTGATAGCAGAGTAG | -0.459 | 0.0245 | 0.351 | -0.368 | 0.141 | -0.476 | -1.01 | 0.0842
AGAATGAGGTTATTAAGATCAAGGAATTGCGGTC | 0.762 | 1.21 | 0.86 | 2.05 | 1.86 | 2.13 | 0.766 | 1.61
GCATCTAGGTAATACAAGGTGAAAGTCCGATTGT | 0.893 | 0.422 | 0.244 | -0.0985 | 0.576 | 3.63 | 1.22 | -0.188
GCTGCTAGGTCAACTGATGGTCAGATAAAGCTCG | 3.52 | 5.33 | 5.41 | 1.79 | 3.01 | 2.9 | 1.07 | 0.346
CCTAGCAGGCCAATCTGGGTCACTCAGGGCTTGA | 2.15 | 0.923 | 1.06 | 0.0967 | 0.498 | 3.58 | 0.158 | -0.303
GGAACGAGGGCAAAGTTGATGGCATCTGTCGACG | 1.32 | 2.05 | 1.74 | 2.62 | 1.97 | 1.55 | -0.087 | 1.7
ACAGACAGGTGAGTGAAGGTACCTCAGCTGGACG | -0.44 | -0.0299 | 0.22 | -0.86 | -0.0741 | 0.291 | -0.575 | -0.908
TAGCCTAGGTCAGATCCGGCCAGTATACGCTATA | 2.26 | 2.41 | 3.5 | -0.288 | 1.41 | 3.4 | 0.0339 | -0.271
CCTACTGGGCCAAAAAGGTCATAGATGCCGATAA | 4.35 | 4.63 | 4.54 | 0.263 | 5.22 | 3.08 | 0.589 | 2
TCGAGTAGATTAGGGGCATTCAGAATGGCGTCGA | 0.0337 | -0.202 | -0.446 | 0.574 | 0.16 | 0.515 | -0.591 | 0.687
